According to paper PMC5540273 (PLoS ONE, 2017):

test system: T1, p38-alpha; conditions: concentration: 1 μM, replicates: in singlicate; n = 1
T1 construct: gene MAPK14
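Note: KINOMEscan kinase panel screen.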

Compound	%Inh [%]
CN1CCN(CCCNc2nccc(-c3c(-c4ccc(F)cc4)nn4cc(C(F)(F)F)ccc34)n2)CC1 [GW621581]	99.8
CCn1c(-c2nonc2N)nc2c(C#CC(C)(C)O)nc(OC[C@H](N)c3ccccc3)cc21 [GSK943949]	0
Cl.c1ccc(-c2ccc3c(Nc4ccc5[nH]ncc5c4)ccnc3c2)nc1 [GW440137]	8
COc1cccc(-c2ccc3c(NC(=O)C4CC4)n[nH]c3n2)c1 [SB-710903]	23
CCCCc1nn2ncccc2c1-c1ccnc(Nc2ccc(N3CCN(C)CC3)cc2)n1 [GW684941]	94.2
CC(C)(C)c1ccc2nccc(Nc3cccc(O)c3)c2c1 [GW856795]	0
COc1cc(Nc2nccc(-c3c(-c4cccc(NC(=O)c5c(F)cccc5F)c4)nn4ccccc34)n2)cc(OC)c1OC [GSK323521]	0
COc1cccc(C(=O)Nc2cccc(Oc3ccc4nc(NC(=O)C5CC5)cn4n3)c2)c1	15
CCc1ccc(-c2ccc3c(c2)-c2c(cnn2C)S(=O)(=O)N3C)cc1	9
Cn1cc(-c2ccc3c(c2)CCN3C(=O)Cc2cccc(F)c2)c2c(N)ncnc21 [GSK2603358]	0
COc1cc2c(cc1OCCN1CCNCC1)ncc1c3ccc(C#N)cc3[nH]c21	9
COc1cc(Nc2ncc3c(C)nc(-c4cc5ccccc5[nH]4)n3n2)cc(OC)c1OC [GW869516]	9
CC(=O)Nc1nc2cnc(Nc3cc(NC(=O)c4cccc(C5(C#N)CC5)c4Cl)ccc3C)nc2s1	86
CCn1c(-c2nonc2N)nc2c(C#CC(C)(C)O)ncc(OCCCCN)c21.O=C(O)C(F)(F)F.O=C(O)C(F)(F)F [GSK507274]	0
Oc1cc(Nc2ccnc3cc(I)ccc23)ccc1F [GW552771]	4
Nc1n[nH]c2cnc(-c3ccccc3)cc12 [SB-642124]	0
C[C@@H]1CC[C@@H](C(=O)Nc2ccccc2)CN1c1cc(-c2ccc3c(N)n[nH]c3c2)nc(N)n1 [GSK2286062]	28
Cc1ccc(C(=O)N2CC[C@@H](O)C2)cc1-n1c(C)cc(OCc2ccc(F)cc2F)c(Br)c1=O	100
Nc1ncc(-c2cccnc2)c2scc(-c3ccc4c(c3)CCN4C(=O)Cc3ccccc3)c12 [GSK683281]	4
C[C@@H](Oc1cc(-n2cnc3cc(-c4ccnc(NCCS(C)(=O)=O)c4)ccc32)sc1C(N)=O)c1ccccc1Cl [GSK907232]	0
Cc1ccc(F)c(C(=O)Nc2cccc(-c3nn4ccccc4c3-c3ccnc(Nc4cccc(F)c4)n3)c2)c1F [GSK361061]	29
Cl.NC(=O)c1cccc(Nc2nccc(Nc3ccc(Oc4c(Cl)cccc4Cl)c(Cl)c3)n2)c1 [GW659009]	0
CN(C)S(=O)(=O)c1cc(-c2ccc3nccc(-c4cccc(S(N)(=O)=O)c4)c3c2)cnc1N [GSK1669921]	0
NCCCC(NC(=O)c1cc(Br)c(-c2ccnc3[nH]ccc23)s1)c1ccccc1.O=C(O)C(F)(F)F.O=C(O)C(F)(F)F (stereo not shown) [GSK1287544]	0

test system: T2, p38-beta; conditions: concentration: 1 μM, replicates: in singlicate; n = 1
T2 construct: gene MAPK11

Compound	%Inh [%]
O=C(O)C(F)(F)F.O=C(O)C(F)(F)F.O=c1[nH]ccc2nc(N[C@@H]3CCCNC3)nc(Nc3ccc(S(=O)(=O)N4CCOCC4)cc3)c12 [GSK2177277]	0
COC(=O)Nc1nc2ccc(Oc3ccc(NC(=O)Nc4cc(C(F)(F)F)ccc4F)cc3)cc2n1C.Cl [GW692089]	16
Fc1ccc(-c2ncn(C3CCNCC3)c2-c2ccnc(Oc3ccc(-c4ccccc4)cc3)n2)cc1 [SB-245391]	60
O=C(Nc1n[nH]c2nc(-c3ccc(O)cc3)ccc12)C1CC1 [SB-710363]	11
c1ccc(-c2n[nH]cc2Nc2ccnc3ccccc23)nc1 [GW694077]	0
O=C(Nc1cccc(-c2nn3ccccc3c2-c2ccnc(Nc3cccc(F)c3)n2)c1)c1c(F)ccc(F)c1Cl [GSK357952]	26
Nc1ncc(-c2ccc3nccc(-c4ccncc4)c3c2)cc1S(=O)(=O)N1CCOCC1 [GSK1627798]	0
COc1ccc(Nc2nccc(NCCNC(=O)c3cc4ccccc4s3)n2)cc1 [GSK1379896]	0
CN(c1ccc(NC(=O)Nc2cc(C(F)(F)F)ccc2F)cc1)c1ccnc(Nc2ccc(S(N)(=O)=O)cc2)n1 [GW809893]	88
COc1ccc(CNC(=O)NC2CCN(c3ccnc(Nc4ccc(F)cc4)n3)CC2)cc1 [GSK1379788]	0
Cc1ccc(S(=O)(=O)Nc2ccc(Nc3nccc(Nc4cccc5[nH]ncc45)n3)cc2)cc1 [GSK581271]	0
COc1cccc(NC(=O)NC2CCN(c3ccnc(Nc4cc(OC)c(OC)c(OC)c4)n3)C2)c1 (stereo not shown) [GSK1379763]	0
CC(C)c1nc(-c2cccc(NS(=O)(=O)c3c(F)cccc3F)c2F)c(-c2ccnc(Nc3ccc(N4CCOCC4)nc3)n2)s1 [GSK2008607]	51
CN1CCN(CCCNc2nccc(-c3c(-c4ccc(F)cc4)nn4cc(C(F)(F)F)ccc34)n2)CC1 [GW621581]	39
CCn1c(-c2nonc2N)nc2c(C#CC(C)(C)O)nc(OC[C@H](N)c3ccccc3)cc21 [GSK943949]	0
Cl.c1ccc(-c2ccc3c(Nc4ccc5[nH]ncc5c4)ccnc3c2)nc1 [GW440137]	0
COc1cccc(-c2ccc3c(NC(=O)C4CC4)n[nH]c3n2)c1 [SB-710903]	0
CCCCc1nn2ncccc2c1-c1ccnc(Nc2ccc(N3CCN(C)CC3)cc2)n1 [GW684941]	43
CC(C)(C)c1ccc2nccc(Nc3cccc(O)c3)c2c1 [GW856795]	0

Compound	%Inh [%]
COc1cc(Nc2nccc(-c3c(-c4cccc(NC(=O)c5c(F)cccc5F)c4)nn4ccccc34)n2)cc(OC)c1OC [GSK323521]	7
COc1cccc(C(=O)Nc2cccc(Oc3ccc4nc(NC(=O)C5CC5)cn4n3)c2)c1	16
CCc1ccc(-c2ccc3c(c2)-c2c(cnn2C)S(=O)(=O)N3C)cc1	4
Cn1cc(-c2ccc3c(c2)CCN3C(=O)Cc2cccc(F)c2)c2c(N)ncnc21 [GSK2603358]	0
COc1cc2c(cc1OCCN1CCNCC1)ncc1c3ccc(C#N)cc3[nH]c21	3
COc1cc(Nc2ncc3c(C)nc(-c4cc5ccccc5[nH]4)n3n2)cc(OC)c1OC [GW869516]	2
CC(=O)Nc1nc2cnc(Nc3cc(NC(=O)c4cccc(C5(C#N)CC5)c4Cl)ccc3C)nc2s1	19
CCn1c(-c2nonc2N)nc2c(C#CC(C)(C)O)ncc(OCCCCN)c21.O=C(O)C(F)(F)F.O=C(O)C(F)(F)F [GSK507274]	0
Oc1cc(Nc2ccnc3cc(I)ccc23)ccc1F [GW552771]	0
Nc1n[nH]c2cnc(-c3ccccc3)cc12 [SB-642124]	0
C[C@@H]1CC[C@@H](C(=O)Nc2ccccc2)CN1c1cc(-c2ccc3c(N)n[nH]c3c2)nc(N)n1 [GSK2286062]	0
Cc1ccc(C(=O)N2CC[C@@H](O)C2)cc1-n1c(C)cc(OCc2ccc(F)cc2F)c(Br)c1=O	95.4
Nc1ncc(-c2cccnc2)c2scc(-c3ccc4c(c3)CCN4C(=O)Cc3ccccc3)c12 [GSK683281]	0
C[C@@H](Oc1cc(-n2cnc3cc(-c4ccnc(NCCS(C)(=O)=O)c4)ccc32)sc1C(N)=O)c1ccccc1Cl [GSK907232]	14
Cc1ccc(F)c(C(=O)Nc2cccc(-c3nn4ccccc4c3-c3ccnc(Nc4cccc(F)c4)n3)c2)c1F [GSK361061]	76
Cl.NC(=O)c1cccc(Nc2nccc(Nc3ccc(Oc4c(Cl)cccc4Cl)c(Cl)c3)n2)c1 [GW659009]	100
CN(C)S(=O)(=O)c1cc(-c2ccc3nccc(-c4cccc(S(N)(=O)=O)c4)c3c2)cnc1N [GSK1669921]	0
NCCCC(NC(=O)c1cc(Br)c(-c2ccnc3[nH]ccc23)s1)c1ccccc1.O=C(O)C(F)(F)F.O=C(O)C(F)(F)F (stereo not shown) [GSK1287544]	0
